Screening results (PubChem BioAssay)
JMJD2E inh – qHTS Assay for Inhibitors of Human Jumonji Domain Containing 2E (JMJD2E) | AID 2147, 2009 | 230,000 compounds, 1.6% hits | JMJD2E catalytic domain, FDH-coupled NADH fluorescence (FDH is formaldehyde dehydrogenase) | Potency, µM (highest dose often 57.1 µM), actives largely listed as inhibitors | Lysine-specific demethylase 4E (Homo sapiens), B2RXH2; active = well fitted inhibition curve with a large enough effect, not every such curve was filed as active; inconclusive = small, poorly fitted or top-dose-only effect, or another doubt; inactive = no such curve, though single readings can be large or run the other way; note: nearly all actives have a fitted effect of over 50% in size
Target sequence (B2RXH2 1-337 limits assumed): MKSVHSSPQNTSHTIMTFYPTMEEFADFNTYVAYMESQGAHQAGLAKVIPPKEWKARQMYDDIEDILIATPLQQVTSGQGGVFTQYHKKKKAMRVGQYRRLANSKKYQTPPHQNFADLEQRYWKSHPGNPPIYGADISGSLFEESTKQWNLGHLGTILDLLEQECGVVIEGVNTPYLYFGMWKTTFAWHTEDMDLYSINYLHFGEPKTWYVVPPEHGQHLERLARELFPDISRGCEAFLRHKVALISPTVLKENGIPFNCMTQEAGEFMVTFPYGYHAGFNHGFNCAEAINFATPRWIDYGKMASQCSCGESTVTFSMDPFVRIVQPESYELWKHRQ
Coupling enz – qHTS Assay for Inhibitors of Fructose-1,6-bisphosphate Aldolase from Giardia Lamblia: Coupling assay counterscreen. activity change, negative = inhibition, % at 58.2 µM, hits read low. coupling enzyme system counterscreen, AmpLite Red fluorescence. AID 2472, 2010. 290,000 compounds, 0.67% hits; in the data active = activity change below about -30%
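Coupling enzymes only (glyceraldehyde-3-phosphate) + compound, at 57.5 uM final, 10 min RT; add substrate/coupling/AmpLite Red mix, 20 min RT; fluorescence ex 525/em 598 nm. Actives flag coupling-system interference.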
Sfp PPTase inh – qHTS Assay for Inhibitors of Bacillus subtilis Sfp phosphopantetheinyl transferase (PPTase); 4'-phosphopantetheinyl transferase ffp (Bacillus subtilis), Q9F4F7; Biochemical Sfp PPTase activity, qHTS; Potency, µM, hits mostly inhibitors; 310,000 compounds, 3.5% hits;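 note: the enzyme is Sfp with the accession as filed and its product quenches rhodamine fluorescence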
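Sfp 15 nM + cpd, 15 min RT; start w/ rhodamine-CoA 5 uM, BHQ-2-YbbR 12.5 uM (final); 50 mM Hepes pH 7.6, 10 mM MgCl2, 0.01% NP-40, 0.01% BSA; read 525/598 nm at 0 and 30 min.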
GoLoco inh red – qHTS Assay for Inhibitors of RGS12 GoLoco Motif Activity (Red Fluorophore). Gai1:RGS12 GoLoco peptide FP, rhodamine, 10 min. 230,000 compounds, 0.44% hits. Guanine nucleotide-binding protein G(i) subunit alpha-1 (Homo sapiens), P63096. Potency, µM (top dose mostly 61.6 µM), usual class: inhibitors; active = well fitted inhibition curve with a large enough effect, not every such curve was filed as active; inactive = no such curve, though single readings can be large or run the other way; note: nearly all actives have a fitted effect of over 30% in size
NPSR antagonist – qHTS Assay for Antagonists of the Neuropeptide S Receptor: cAMP Signal Transduction. CHO-NPSR cells, cAMP TR-FRET, antagonist mode. 220,000 compounds, 1% hits. Q6W5P4. Potency, µM (titrated, usually from 38.3 µM), hits mostly inhibitors; note: nearly all actives have a fitted effect of over 50% in size
Target sequence (Q6W5P4 whole entry, looked up): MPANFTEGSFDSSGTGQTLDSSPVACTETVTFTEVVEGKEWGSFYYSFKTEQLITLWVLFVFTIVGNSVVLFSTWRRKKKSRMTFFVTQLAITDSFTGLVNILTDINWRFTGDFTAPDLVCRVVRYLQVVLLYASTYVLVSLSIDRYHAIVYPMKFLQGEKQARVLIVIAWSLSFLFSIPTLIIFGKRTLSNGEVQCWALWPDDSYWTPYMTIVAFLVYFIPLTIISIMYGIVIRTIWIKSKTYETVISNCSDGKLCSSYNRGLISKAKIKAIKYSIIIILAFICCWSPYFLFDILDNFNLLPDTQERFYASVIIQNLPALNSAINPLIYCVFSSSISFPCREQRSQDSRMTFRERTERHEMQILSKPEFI
ALDH1A1 inh – qHTS Assay for Inhibitors of Aldehyde Dehydrogenase 1 (ALDH1A1); Aldehyde dehydrogenase 1A1 (Homo sapiens), P00352; Purified ALDH1A1, NADH fluorescence, propionaldehyde substrate; Potency, µM (highest dose often 75.3 µM), actives largely listed as inhibitors; 220,000 compounds, 7.3% hits; active = well fitted inhibition curve with a large enough effect, not every such curve was filed as active; inconclusive = small, poorly fitted or top-dose-only effect, or another doubt; inactive = no such curve, though single readings can be large or run the other way
Large screens that a line does not name were inactive. In the library only some 8.5% were active in any assay of this set; here they are far more common. Unless noted, calls come from the whole dose curve; as a rule, active = well fitted curve in the direction sought with a large enough effect; inconclusive = small, poorly fitted or top-dose-only effect, or another doubt; inactive = no such curve, though single readings can be large; an effect the other way counts as inactive or inconclusive.

Cc1cc(=S)c2ccccc2[nH]1	Sfp PPTase inh 56.2µM (no result: ALDH1A1 inh)
Cc1cc(Nc2ccc(Cl)cc2)nc(NCc2ccccc2)n1	JMJD2E inh inconclusive, Sfp PPTase inh 20µM
Cc1ccc(C)c(S(=O)(=O)N2CCCOC2CNC(=O)C(=O)NC2CC2)c1 (configuration not stated)	none (no result: JMJD2E inh, Coupling enz, GoLoco inh red, NPSR antagonist, ALDH1A1 inh)
Cc1noc(/C=C/N(C)C)c1S(=O)(=O)N1CCCC(C(=O)Nc2ccccc2F)C1 (configuration not stated)	none (no result: JMJD2E inh, GoLoco inh red, NPSR antagonist, ALDH1A1 inh)
COc1ccc(-n2c(=S)[nH]c3cc(C(=O)NCCCN4CCCC4=O)ccc3c2=O)cc1OC	Sfp PPTase inh inconclusive, ALDH1A1 inh 2.5µM
COc1cc(CN(C(=S)NCC(=O)NC2CC2)C2CCCC2)cc(OC)c1OC	none
O=C(CCl)NCCCCCCCCCNC(=O)CCl	ALDH1A1 inh 0.178µM
Cc1cc(NC(c2cccnc2)c2ccc3cccnc3c2O)no1 (configuration not stated)	JMJD2E inh inconclusive
COC(=O)CSC(C(=O)Nc1ccc(C)c(C)c1)c1ccccc1 (configuration not stated)	ALDH1A1 inh 10µM
C=CCSC1=NC(N)=C(C#N)C2(CCCCC2)C1C(N)=O (configuration not stated)	ALDH1A1 inh inconclusive
COc1ccccc1C1(CCN=Cc2ccc(N(C)C)cc2)CCOC(C)(C)C1 (configuration not stated)	none (no result: ALDH1A1 inh)
O=C(c1ccco1)N1CCN(c2nnc(-c3ccccc3)c3ccccc23)CC1	ALDH1A1 inh 25.1µM
CCOC(=O)c1c(C)nc(C)c(C(=O)OCC)c1-c1ccco1	none (no result: ALDH1A1 inh)
CC1CCN(C(=O)c2cc(Cl)ccc2NC(=O)c2ccco2)CC1	none (no result: JMJD2E inh, GoLoco inh red, NPSR antagonist, ALDH1A1 inh)
COc1ccccc1NS(=O)(=O)c1cccc(C(=O)NN)c1	ALDH1A1 inh 4µM
C=C1C(CCl)(CCl)C2(Cl)C(Cl)C(Cl)C1(Cl)C2(Cl)Cl (configuration not stated)	ALDH1A1 inh 14µM (no result: JMJD2E inh, Coupling enz, NPSR antagonist)
CC(C)c1ccc(Nc2nnns2)cc1	Sfp PPTase inh 20µM (no result: ALDH1A1 inh)
Cc1cc(C)c2nc3c(c([C@H](O)C4CCCCN4)c2c1)CC/C3=C/c1ccc(Cl)cc1 (some centres not stated)	none (no result: JMJD2E inh, Coupling enz, Sfp PPTase inh, NPSR antagonist)
CC(=O)OCON[N+]([O-])=NC1CCCCC1	none (no result: JMJD2E inh, GoLoco inh red, NPSR antagonist, ALDH1A1 inh)
CC(NC(=O)/C(C#N)=C/c1cn[nH]c1-c1ccccc1)c1ccccc1 (configuration not stated)	ALDH1A1 inh 7.94µM
CCOC(=O)C1CCCN(C2CC(=O)N(c3cccc(C(F)(F)F)c3)C2=O)C1 (configuration not stated)	Sfp PPTase inh 50.1µM, ALDH1A1 inh 8.91µM
COC(=O)CCC(=O)c1oc2ccc(Cl)cc2c1NC(=O)CCCN1C(=O)c2ccccc2C1=O	Sfp PPTase inh 35µM
COc1ccccc1NC(=S)NCCc1ccc(S(N)(=O)=O)cc1	ALDH1A1 inh inconclusive
Cc1ccc(NC(=S)Nc2cccc3cnccc23)c(C)c1	JMJD2E inh inconclusive, Coupling enz -36.3, Sfp PPTase inh 50.1µM, ALDH1A1 inh 17.8µM
Cc1nc2cnc(N3CCOCC3)nc2n(Cc2cccs2)c1=O	ALDH1A1 inh inconclusive (no result: JMJD2E inh, NPSR antagonist)
COC(=O)c1ccc(C#CC(NP(=O)(c2ccccc2)c2ccccc2)c2ccccc2)cc1 (configuration not stated)	JMJD2E inh inconclusive, Sfp PPTase inh inconclusive, ALDH1A1 inh inconclusive (no result: NPSR antagonist)
NC(=O)[C@@H]1CCCNC1	none (no result: JMJD2E inh, Coupling enz, Sfp PPTase inh, NPSR antagonist)
CC1CCc2sc(C(=O)NN=C3CCC(c4ccccc4)CC3)cc2C1 (configuration not stated)	ALDH1A1 inh 1.3µM
CCCC(=O)Nc1ncnc2c1ncn2[C@@H]1O[C@H]2COP(=O)(O)O[C@@H]2[C@@H]1OC(=O)CCC	none (no result: NPSR antagonist)
O=C1S/C(=C/c2ccc(N3CCOCC3)o2)C(=O)N1Cc1c(F)cccc1Cl	Sfp PPTase inh 4.47µM, NPSR antagonist inconclusive, ALDH1A1 inh 0.126µM
Cn1cc([N+](=O)[O-])c(C(=O)Nc2sc3c(c2C#N)CCC3)n1	none (no result: JMJD2E inh, Coupling enz, GoLoco inh red, NPSR antagonist, ALDH1A1 inh)
O=C1CC(c2ccco2)CC(O)=C1C=Nc1cc(Cl)ccc1Cl (configuration not stated)	Sfp PPTase inh 50.1µM, ALDH1A1 inh inconclusive
CCC1=C2CC[C@H]3C(=O)N(c4ccccc4)C(=O)[C@H]3[C@H]2[C@@]2(Cc3ccccc3)C(=NCC3CC3)OC(=O)N2C1=O	none (no result: NPSR antagonist)
Cc1cc(C)c(C)c(S(=O)(=O)NCC(=O)NCC2CCCCC2)c1C	none (no result: JMJD2E inh, GoLoco inh red, NPSR antagonist, ALDH1A1 inh)
O=C1/C(=C\c2ccc(-c3ccccc3[N+](=O)[O-])o2)C(c2ccccc2)=NN1c1ccccc1	none
CCCC[n+]1c(C)sc2cc(OC)ccc21	Sfp PPTase inh 6.31µM
O=C(/C=C/c1cccnc1)/C=C/c1cccnc1	JMJD2E inh inconclusive, Sfp PPTase inh 14µM (no result: ALDH1A1 inh)
CCN(CC)C(=O)c1ccccc1NC(=O)c1cccc(S(=O)(=O)N(CC)CC)c1	none
O=C(CCCN1C(=O)/C(=C\c2cccs2)SC1=S)NNC(=O)c1ccncc1	none
CC1(C)CC2(CC(c3ccccc3F)c3ccc(O)c(O)c3O2)NC(=S)N1 (configuration not stated)	JMJD2E inh 10µM, Sfp PPTase inh 8.9µM, ALDH1A1 inh inconclusive
NCC[C@H](O)C(=O)N[C@H]1C[C@@H](N)[C@@H](O[C@H]2O[C@@H](CN)[C@@H](O)[C@@H](O)[C@@H]2O)[C@@H](O)[C@@H]1O[C@H]1O[C@@H](CO)[C@@H](O)[C@@H](N)[C@@H]1O	none (no result: NPSR antagonist)
CCCCC(=O)Nc1sc2c(c1-c1nc3ccccc3s1)CCN(C(C)=O)C2	JMJD2E inh inconclusive, Sfp PPTase inh inconclusive, NPSR antagonist inconclusive, ALDH1A1 inh 25µM
O=C(CN1CCCCC1)Nc1c2c(nc3ccccc13)N(c1ccccc1)CC2	JMJD2E inh inconclusive, NPSR antagonist 7.94µM, ALDH1A1 inh inconclusive
Cc1nc2ccccc2c(=O)n1/N=C/c1c(O)ccc2oc3c(c12)CCCC3	Sfp PPTase inh 22.4µM
COC(=O)c1c(NC(=S)NN2CCN(C)CC2)sc2c1CCC(C)C2 (configuration not stated)	Sfp PPTase inh inconclusive, ALDH1A1 inh inconclusive
CCOCC(=O)N1CCN(c2ccc([N+](=O)[O-])cc2)CC1	ALDH1A1 inh 22µM (no result: GoLoco inh red)
COc1cc2c(cc1OC)C(c1ccc(-c3ccc(Cl)cc3Cl)o1)=NCC2	Sfp PPTase inh 28.2µM, NPSR antagonist 7.94µM
COc1ccccc1NS(=O)(=O)c1cccc(C(=O)N/N=C/c2ccc3c(c2)OCCO3)c1	JMJD2E inh inconclusive, ALDH1A1 inh inconclusive
COc1cc(CC(=O)OCC(=O)N2C(C)CCCC2C)cc(OC)c1OC (configuration not stated)	none (no result: JMJD2E inh, GoLoco inh red, NPSR antagonist, ALDH1A1 inh)
NNC(=O)c1cnn(-c2ccccc2)c1-n1cccc1	ALDH1A1 inh 0.71µM
CCc1ccc(/C=C/C(=O)C2C(=O)c3ccccc3C2=O)cc1	JMJD2E inh inconclusive, Sfp PPTase inh 79µM
Cn1c2ccccc2c(=O)c2c(=O)n(-c3ccc(F)cc3)c(-c3cccs3)nc21	JMJD2E inh inconclusive
COc1cc2c3c(c1)C1(C(=O)N3C(C)(C)C=C2C)C(C#N)=C(N)Oc2cc(C)oc(=O)c21 (configuration not stated)	ALDH1A1 inh 4µM
